Records with an inconclusive call do not appear. Calls of active or inactive are those of the source. The call rests on the fitted dose curve; in most records, active means well fitted cell-killing curve with a large enough effect; inconclusive means small, poorly fitted or top-dose-only effect; inactive means flat fitted curve, though single readings scatter.
Assay: qHTS of pediatric cancer cell lines to identify multiple opportunities for drug repurposing: Primary screen for DAOY cells (AID 1347090); further: nearly all actives have a fitted effect of over 55% in size
Conditions: DAOY medulloblastoma viability, CellTiter-Glo luminescence, 48 h; series mostly up to 46 µM
Source text: Drug repurposing or repositioning has been offered as a strategy for drug development in oncology programs. This approach has special potential for childhood cancers and other rare or orphan diseases, where the expected return on new drug development has been a disincentive to pharmaceuticals.
In this project we exploit the poly-pharmacology of drugs to discover new indications via phenotypic screening of a panel of 19 well-characterized cell lines derived from solid tumors seen in children and adolescents. The goal is to identify approved drugs with previously unrecognized anticancer properties that has the potential to reveal new mechanisms and biological processes involved in carcinogenesis or drug resistance. We employed a titration-based paradigm (quantitative high-throughput screening or qHTS), where all compounds were tested at multiple concentrations for their effect on cell viability. Concentration-response curves (CRCs) were derived directly from the primary screen, and both potency and efficacy values were used to identify compounds with robust bioactivity profiles. We screened the NIH Chemical Genomics Center (NCGC) Pharmaceutical Collection (NPC) and Mechanism Interrogation Plate (MIPE) small molecule collections of approved and investigational compounds against these cell lines; and measured metabolically active cells after 48 hours of compound treatment as a proxy for cell viability.
Assay Submitter: Nathalia J. Martinez, National Center for Advancing Translational Sciences, National Institutes of Health, Rockville, MD, USA; email: natalia.martinez@nih.gov
[1] Shen, M et al. Quantitative high-throughput phenotypic screening of pediatric cancer cell lines identifies multiple opportunities for drug repurposing. Oncotarget 2017 Dec 19;9(4):4758-4772. PMID 29435139.
The cells were obtained from University of North Carolina (UNC), Pediatric Preclinical Testing Program (PPT), and Coriell Institute (CI).
qHTS cell viability assay:
Cells were assayed in growth media at a density of 500-1,000 cells/well. Five microliters of cells were dispensed into 1,536-well, white, solid-bottom, TC-treated plates (Greiner Bio One) using a multidrop dispenser and incubated at 37 degrees C, 5% CO2, under a humidified atmosphere for 5 hours. Twenty-three nanoliters of compounds and controls (neutral control DMSO or positive control bortezomib at final concentration of 2.3 µM) were subsequently transferred by Kalypsys pintool. For primary screens, the MIPE collection was tested at 11-point dilutions (final concentrations range from 0.78 nM to 46 µM) and the NPC collection at 8-point dilutions (final concentrations range from 0.59 nM to 46 µM). Compounds tested in follow-up screens were assayed at 11-point dilutions. Cells were incubated for 48 hours, followed by addition of 3 uL of CellTiter-Glo (Promega). After a 15 min incubation at room temperature, samples were analyzed for luminescence intensity using a ViewLux High-throughput CCD imager equipped with clear filters.
For COCCOc1ccc2c(c1)ncn2-c1ccc2cccc(N3CCC(N)CC3)c2n1, the Potency was 23.5 µM (active).
In the case of Cc1cn2cc(C(=O)N(C)CCO)cc(N[C@@H]3CCOc4cccc(C)c43)c2n1, the Potency is reported as “inactive”.
For O=C(C=Cc1c(C(=O)O)[nH]c2cc(Cl)cc(Cl)c12)Nc1ccccc1, the Potency was “inactive”.
In the case of CC(C)c1ccc(Cn2ccc3c4c(N)nc(NC5CC5)nc4ccc32)cc1, the Potency is reported as 14.8 µM (active).
For Cc1cnc(-c2cnc(NCCNc3ccc(C#N)cn3)nc2-c2ccc(Cl)cc2Cl)[nH]1, the Potency was 14.8 µM (active).
With COc1cc2c(Oc3ccc4[nH]c(C)cc4c3F)ncnc2cc1OCCCN1CCCC1 the Potency was 18.7 µM (active).
With C=CC(=O)Nc1cc2c(Nc3ccc(F)c(Cl)c3)ncnc2cc1C#CC(C)(C)N1CCN(C)CC1 the Potency was 5.9 µM (active).
In the case of COc1cc2ncn(-c3cc(OCc4ccccc4C(F)(F)F)c(C(N)=O)s3)c2cc1OC, the Potency is reported as 0.372 µM (active).
In the case of Nc1ccccc1NC(=O)c1ccc(CNC(=O)OCc2cccnc2)cc1, the Potency is reported as 4.69 µM (active).
In the case of Cc1cc(N2CCOCC2)cc2[nH]c(-c3c(NC[C@@H](O)c4cccc(Cl)c4)cc[nH]c3=O)nc12, the Potency is reported as 0.935 µM (active).
In the case of CC(C)[C@H](C(=O)Nc1ccc(C(=O)NO)cc1)c1ccccc1, the Potency is reported as 1.87 µM (active).
For CC(C)c1cnn2c(NCc3ccccc3)cc(N[C@@H](CO)[C@H](O)CO)nc12, the Potency was 0.372 µM (active).
With CC(=O)Nc1nc(C)c(-c2ccc(Cl)c(S(=O)(=O)NCCO)c2)s1 the Potency was 5.9 µM (active).
With CN1c2cc(O)c(N=NC(N)=O)cc2CC1S(=O)(=O)O (stereo not given) the Potency was “inactive”.
With COc1ccc(-n2nc(C(N)=O)c3c2C(=O)N(c2ccc(N4CCCCC4=O)cc2)CC3)cc1 the Potency was “inactive”.
For Cn1cncc1[C@@](N)(c1ccc(Cl)cc1)c1ccc2c(c1)c(-c1cccc(Cl)c1)cc(=O)n2C, the Potency was 14.8 µM (active).
In the case of CC(C)(O)CCc1ccc(OCc2cc(-c3cccc(OC(F)F)c3)c3ncccc3c2)cc1, the Potency is reported as “inactive”.
With CC(C)(C)OC(=O)Nc1ccc(-c2cc(C(=O)NCCCCCCC(=O)NO)no2)cc1 the Potency was 4.69 µM (active).
With Cc1cn2c(-c3cn[nH]c3)cnc2c(Nc2ccc(C(=O)N3CCNCC3)cc2F)n1 the Potency was 18.7 µM (active).
In the case of Nc1nccc(Oc2ccc(NC(=O)c3c[nH]cc(-c4ccc(F)cc4)c3=O)cc2F)c1Cl, the Potency is reported as 14.8 µM (active).
For O=C(C=Cc1cccc(S(=O)(=O)Nc2ccccc2)c1)NO, the Potency was 8.55 µM (active).
In the case of Cc1ccc(C(=O)Nc2ccc(CN3CCN(C)CC3)c(C(F)(F)F)c2)cc1C#Cc1cnc2cccnn12, the Potency is reported as 18.7 µM (active).
With C#Cc1cccc(Nc2ncnc3cc(OC)c(OCCCCCCC(=O)NO)cc23)c1 the Potency was 0.059 µM (active).
With COC(=O)Nc1ccc(-c2nc(N3CCOCC3)c3cnn(C4CCN(Cc5cccnc5)CC4)c3n2)cc1 the Potency was 4.69 µM (active).
With CC(C)c1ccccc1Cc1cc(C(=O)Nc2ccc(S(=O)(=O)c3ccccc3C(C)(C)C)cc2)c(O)c(O)c1O the Potency was 29.6 µM (active).
In the case of CCC[C@H](NC(=O)C(C#N)=Cc1cccc(Br)n1)c1ccccc1, the Potency is reported as 14.8 µM (active).
For CCC(=C(c1ccccc1)c1ccc(OCCN(C)C)cc1)c1ccccc1, the Potency was “inactive”.
With OCCCNc1cc(-c2ccnc(Nc3cccc(Cl)c3)n2)ccn1 the Potency was 0.187 µM (active).
With O=C(CCCCCCC(=O)Nc1ccc([C@H]2O[C@@H](CSc3nc(-c4ccccc4)c(-c4ccccc4)o3)C[C@@H](c3ccc(CO)cc3)O2)cc1)NO the Potency was 11.8 µM (active).
With Nc1ccn([C@@H]2O[C@H](CO)[C@H](O)C2(F)F)c(=O)n1 the Potency was 1.87 µM (active).
In the case of C[C@@]12O[C@@H](C[C@]1(O)CO)n1c3ccccc3c3c4c(c5c6ccccc6n2c5c31)CNC4=O, the Potency is reported as 4.69 µM (active).
For CN1CCN(Cc2ccc(NC(=O)Nc3ccc(Oc4cc(NC(=O)C5CC5)ncn4)cc3)cc2C(F)(F)F)CC1, the Potency was 0.59 µM (active).
For C[C@]1(CO)CN(c2cc(C(=O)Nc3ccc4c(c3)-c3c(c(C(N)=O)nn3-c3ccc(F)cc3)CC4)c(Cl)cn2)C[C@@]1(C)CO, the Potency was 11.8 µM (active).
For Nc1cccc(-c2cc3c(Oc4cccc(O)c4)ncnc3[nH]2)c1, the Potency was 7.43 µM (active).
In the case of CN[C@H]1CCc2cc(OC)c(OC)c(OC)c2-c2ccc(OC)c(=O)cc21, the Potency is reported as 0.0037 µM (active).
For CN(C)CCCN=c1c2ccccc2n(C)c2[nH]c(=O)n(C)c(=O)c12, the Potency was 23.5 µM (active).
For CC(C)Nc1cc(C(F)(F)F)cc2nc(NC(=O)c3cccnc3)nn12, the Potency was “inactive”.
In the case of Cc1c(NC(=O)OC[C@@H]2COCCN2)cn2ncnc(Nc3ccc4c(cnn4Cc4cccc(F)c4)c3)c12, the Potency is reported as 0.0743 µM (active).
For Cc1cc(C(=O)N2CCN(c3cccc(Cl)c3)CC2)n(-c2ccccc2)n1, the Potency was 0.743 µM (active).
For CC(C)c1nn(-c2c(Cl)cccc2Cl)c2nc(Cc3ccc(OCCO)cc3)[nH]c(=O)c12, the Potency was 0.0743 µM (active).

Reference: PubChem BioAssay (NCATS)
Potency means the concentration at half of the fitted maximal effect.
